According to publication PMC7819943, “Rice protein-binding microarrays: a tool to detect cis-acting elements near promoter regions in rice”:
Whole data set: some 35,000 sequences, median “fluorescence intensity (a.u.)” near 10,000, cut for the highest 2% near 52,000. Shown is part of a subset that was picked to be rich in the highest values.

These sequences were tested against T1, OsWOX13 (Oryza sativa, UniProt Q5QMM3 1-267) (assay: protein-binding microarray (RPBM); PBS, 2% BSA, 51.3 ng/ul salmon testes DNA, 50 uM zinc acetate, 200 nM TF, 25 C, 1 h; high values mean tight binding). Settings: protein: recombinant; tags: N-terminal polyhistidine and DsRed monomer fusion (pET32a); label: CyDye5-dUTP incorporated in the synthesized complementary strand; 3' TTTTT single-stranded linker to array surface; dsDNA, one strand shown.
T1 sequence: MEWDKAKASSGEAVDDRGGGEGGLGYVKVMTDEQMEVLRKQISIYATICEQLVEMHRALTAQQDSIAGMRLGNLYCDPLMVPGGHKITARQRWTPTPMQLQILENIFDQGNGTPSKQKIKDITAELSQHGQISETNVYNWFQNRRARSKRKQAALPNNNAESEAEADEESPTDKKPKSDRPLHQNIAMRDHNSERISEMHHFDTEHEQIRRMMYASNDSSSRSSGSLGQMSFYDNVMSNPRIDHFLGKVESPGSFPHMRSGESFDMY
How it was run: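 Ni–NTA purification followed expression in E. coli BL21-CodonPlus of transcription factors fused N-terminally to a polyhistidine tag and DsRed. At 200 nM in PBS with 2% BSA, salmon testes DNA and 50 µM zinc acetate, the protein was incubated for 1 h at 25 °C with a custom Agilent array that had been primer-extended with Cy5-dUTP and blocked with 2% BSA. After washing, the array was read on an Axon 4000B scanner. The binding signal is per-feature fluorescence intensity in arbitrary units.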
For “TATGATTGATATCCACGAATTGAAGAAGAAGTTGCATTGCCGGAGTCACCTAGTGCAG”, the binding signal was 55300 fluorescence intensity (a.u.). For “CTTAATTAGCTCTAGCGAGCTAGCTAGCTTGCTCTGTCTTCGGAGTCACCTAGTGCAG”, the binding signal was 24200 fluorescence intensity (a.u.). With “CCTTAATTAACTAACATTCAGTCAGTTAGTCACCGGATAGCGGAGTCACCTAGTGCAG” the binding signal was 52600 fluorescence intensity (a.u.). “TCGTAAATTTAAATCCATAGATTTAAGGAATACTTAGGCTCGGAGTCACCTAGTGCAG” was tested, and the binding signal was 25900 fluorescence intensity (a.u.). With “TGGAATGATGTTGGGATTGATGGATGGATGTATGTTTTGTCGGAGTCACCTAGTGCAG” the binding signal was 15300 fluorescence intensity (a.u.). For “CCTTAATTAATTAATTTCTAGATCTCAAGAGGGCAACAGACGGAGTCACCTAGTGCAG”, the binding signal was 57200 fluorescence intensity (a.u.). With “CACTATCTGATCCTAATTACACACTGATGCAGGGGTAAATCGGAGTCACCTAGTGCAG” the binding signal was 3790 fluorescence intensity (a.u.). In the case of “CCAAATTTGATTGGCATCTCAAAACTGTCGTATAATTGGGCGGAGTCACCTAGTGCAG”, the binding signal is reported as 65500 fluorescence intensity (a.u.). In the case of “GGTAATTGATTATGCACCTGATCTAGATACATGTACAGCTCGGAGTCACCTAGTGCAG”, the binding signal is reported as 61800 fluorescence intensity (a.u.). In the case of “CTAATTAGGTCCAGGACATTAAATGGGTTGATTACGTCACCGGAGTCACCTAGTGCAG”, the binding signal is reported as 8450 fluorescence intensity (a.u.). In the case of “TTGTAATGGTGAAATCATGTTCAGTTTATTGTCGTACAAACGGAGTCACCTAGTGCAG”, the binding signal is reported as 3710 fluorescence intensity (a.u.). With “TCATTAACACATAATTAATTAAGTACTCCCTCCGTATTTTCGGAGTCACCTAGTGCAG” the binding signal was 20200 fluorescence intensity (a.u.). “CCAAATTAAGCCATTAATTAATAAAACAATATCATTAGGACGGAGTCACCTAGTGCAG” was tested, and the binding signal was 28900 fluorescence intensity (a.u.). For “AGTGATCATTGATCTAAACTACTTGCAGGTGACGCACACGCGGAGTCACCTAGTGCAG”, the binding signal was 6200 fluorescence intensity (a.u.). For “ATCTATAATTAGATTGATATGATTATCTTGTGTACAACAACGGAGTCACCTAGTGCAG”, the binding signal was 37800 fluorescence intensity (a.u.). With “GATAAGTGATTGATTAACTACTAATTTAATTATCACTGTGCGGAGTCACCTAGTGCAG” the binding signal was 63300 fluorescence intensity (a.u.). For “TCTAATTAATCCATGATTAGCCTATGTGATGCTACAGTAACGGAGTCACCTAGTGCAG”, the binding signal was 25100 fluorescence intensity (a.u.). In the case of “TTTTGATTGGCCGAGGAGAAGGCGAAACAGACTGCCACTGCGGAGTCACCTAGTGCAG”, the binding signal is reported as 53800 fluorescence intensity (a.u.). For “TGTGATGAATTGAGCGAACCAGCAGGGCTTCGCCGCTCCCCGGAGTCACCTAGTGCAG”, the binding signal was 5470 fluorescence intensity (a.u.). With “AGTAATTTAAACACGAAAACATTTCTTATTGACAAGAATACGGAGTCACCTAGTGCAG” the binding signal was 4230 fluorescence intensity (a.u.). With “ATGTTCTTTCTTGATTAGACCATCTGATGCTTTGCGCAGTCGGAGTCACCTAGTGCAG” the binding signal was 4480 fluorescence intensity (a.u.). With “ATTGATTTGATGAAACTAATTTAATATTATAAATATTATTCGGAGTCACCTAGTGCAG” the binding signal was 26000 fluorescence intensity (a.u.). In the case of “GTTTTATTCTGATTAAATTAAATGCCACAGGGACATTGTCCGGAGTCACCTAGTGCAG”, the binding signal is reported as 9600 fluorescence intensity (a.u.). For “CTTATTAGCACATGATTAATTAATTATTAACTATTATAAACGGAGTCACCTAGTGCAG”, the binding signal was 19500 fluorescence intensity (a.u.). For “CCCAATTAAATAATGCCAATTGGGTTTGATCTAATGCTGGCGGAGTCACCTAGTGCAG”, the binding signal was 15200 fluorescence intensity (a.u.). In the case of “TAGTTAATTGTGCCAAACAAAATTCAAAATTAAGACATCTCGGAGTCACCTAGTGCAG”, the binding signal is reported as 33000 fluorescence intensity (a.u.). With “ATCATGGCAAATGATTGAAACTTTGAAGTAACGTTGGTGCCGGAGTCACCTAGTGCAG” the binding signal was 38800 fluorescence intensity (a.u.). With “TTTAGTAATTGGTAGAGCTCAAATTTCTAAATTTAACTTCCGGAGTCACCTAGTGCAG” the binding signal was 6730 fluorescence intensity (a.u.). “GGAAAGACAGATTGAAGAAGCTGGGGTTCAAACCCAGGATCGGAGTCACCTAGTGCAG” was tested, and the binding signal was 10300 fluorescence intensity (a.u.). With “AGATTAATTAGGCTTAATAGATTCGTCTACGTTTAATACTCGGAGTCACCTAGTGCAG” the binding signal was 20900 fluorescence intensity (a.u.). “ATTACGTAATTAATTAAAATACAAATTTCAGCATCCTTACCGGAGTCACCTAGTGCAG” was tested, and the binding signal was 42300 fluorescence intensity (a.u.). For “CTACTATCAATCGACCAATTCCAATCTCATCGTTACAGGACGGAGTCACCTAGTGCAG”, the binding signal was 4190 fluorescence intensity (a.u.). With “ATACCTTATTGAAATATGATTGTTCGACTGGTTACTGAATCGGAGTCACCTAGTGCAG” the binding signal was 19500 fluorescence intensity (a.u.). In the case of “TTGACAGTTAATCCTAGGTCTATCTATCGCACTGAGTTTGCGGAGTCACCTAGTGCAG”, the binding signal is reported as 12400 fluorescence intensity (a.u.). With “TAAGTATCCTTGATTGATTGCCTGATCGATCAGCTGCTAGCGGAGTCACCTAGTGCAG” the binding signal was 55000 fluorescence intensity (a.u.). “CACGATGATTGTTTGTATATGGAAACACCAAAATGGTCTACGGAGTCACCTAGTGCAG” was tested, and the binding signal was 54700 fluorescence intensity (a.u.). For “AACTTATTCCAATTATCAAACTCCGCTGCTCAACCAGGCCCGGAGTCACCTAGTGCAG”, the binding signal was 5860 fluorescence intensity (a.u.). With “AGTTTTAGCCTAAATTGGGTAAATTATATTTTAACCGTAACGGAGTCACCTAGTGCAG” the binding signal was 11600 fluorescence intensity (a.u.). In the case of “TTATTAGATGATGATTATTTTGAGAAGGTTTCTTAGGATGCGGAGTCACCTAGTGCAG”, the binding signal is reported as 12900 fluorescence intensity (a.u.). With “CTTGATTAGAATGTTTAATAACTTGTATCCGTCATGCCTGCGGAGTCACCTAGTGCAG” the binding signal was 60200 fluorescence intensity (a.u.). In the case of “ACTTTCTGTCAATTAGCCATTAGGTCAGTAGCCCAAAGTCCGGAGTCACCTAGTGCAG”, the binding signal is reported as 24300 fluorescence intensity (a.u.). For “GAAAATGTTCCATCTGATTATAAATTATTATATTTTGGGACGGAGTCACCTAGTGCAG”, the binding signal was 4000 fluorescence intensity (a.u.). In the case of “TCTCCAAGATTGATCCGCATCTCCAACTAAACCCTCTCCTCGGAGTCACCTAGTGCAG”, the binding signal is reported as 7230 fluorescence intensity (a.u.). “GACTCTATCTAGAAATTAAATTTAATCAACACATGTAAGTCGGAGTCACCTAGTGCAG” was tested, and the binding signal was 12800 fluorescence intensity (a.u.). “ATATGATAGAAAAGTTGTGTATGTATGAAATGTTTGATGTCGGAGTCACCTAGTGCAG” was tested, and the binding signal was 9060 fluorescence intensity (a.u.). “TAATTAATTGATTAATGACTAAACTTGGCCATCAACCGCTCGGAGTCACCTAGTGCAG” was tested, and the binding signal was 64800 fluorescence intensity (a.u.). For “TTTCGTGATAATTTTGTGTGCAATCACAACAATTTGAAATCGGAGTCACCTAGTGCAG”, the binding signal was 6180 fluorescence intensity (a.u.). “TTATGATATATTGATCGTAGGATTGGGATTGGGATCCTATCGGAGTCACCTAGTGCAG” was tested, and the binding signal was 15800 fluorescence intensity (a.u.).
